A number with no mark means an inactive call.

Sequence of UniProt Q14517 (Q14517 whole entry): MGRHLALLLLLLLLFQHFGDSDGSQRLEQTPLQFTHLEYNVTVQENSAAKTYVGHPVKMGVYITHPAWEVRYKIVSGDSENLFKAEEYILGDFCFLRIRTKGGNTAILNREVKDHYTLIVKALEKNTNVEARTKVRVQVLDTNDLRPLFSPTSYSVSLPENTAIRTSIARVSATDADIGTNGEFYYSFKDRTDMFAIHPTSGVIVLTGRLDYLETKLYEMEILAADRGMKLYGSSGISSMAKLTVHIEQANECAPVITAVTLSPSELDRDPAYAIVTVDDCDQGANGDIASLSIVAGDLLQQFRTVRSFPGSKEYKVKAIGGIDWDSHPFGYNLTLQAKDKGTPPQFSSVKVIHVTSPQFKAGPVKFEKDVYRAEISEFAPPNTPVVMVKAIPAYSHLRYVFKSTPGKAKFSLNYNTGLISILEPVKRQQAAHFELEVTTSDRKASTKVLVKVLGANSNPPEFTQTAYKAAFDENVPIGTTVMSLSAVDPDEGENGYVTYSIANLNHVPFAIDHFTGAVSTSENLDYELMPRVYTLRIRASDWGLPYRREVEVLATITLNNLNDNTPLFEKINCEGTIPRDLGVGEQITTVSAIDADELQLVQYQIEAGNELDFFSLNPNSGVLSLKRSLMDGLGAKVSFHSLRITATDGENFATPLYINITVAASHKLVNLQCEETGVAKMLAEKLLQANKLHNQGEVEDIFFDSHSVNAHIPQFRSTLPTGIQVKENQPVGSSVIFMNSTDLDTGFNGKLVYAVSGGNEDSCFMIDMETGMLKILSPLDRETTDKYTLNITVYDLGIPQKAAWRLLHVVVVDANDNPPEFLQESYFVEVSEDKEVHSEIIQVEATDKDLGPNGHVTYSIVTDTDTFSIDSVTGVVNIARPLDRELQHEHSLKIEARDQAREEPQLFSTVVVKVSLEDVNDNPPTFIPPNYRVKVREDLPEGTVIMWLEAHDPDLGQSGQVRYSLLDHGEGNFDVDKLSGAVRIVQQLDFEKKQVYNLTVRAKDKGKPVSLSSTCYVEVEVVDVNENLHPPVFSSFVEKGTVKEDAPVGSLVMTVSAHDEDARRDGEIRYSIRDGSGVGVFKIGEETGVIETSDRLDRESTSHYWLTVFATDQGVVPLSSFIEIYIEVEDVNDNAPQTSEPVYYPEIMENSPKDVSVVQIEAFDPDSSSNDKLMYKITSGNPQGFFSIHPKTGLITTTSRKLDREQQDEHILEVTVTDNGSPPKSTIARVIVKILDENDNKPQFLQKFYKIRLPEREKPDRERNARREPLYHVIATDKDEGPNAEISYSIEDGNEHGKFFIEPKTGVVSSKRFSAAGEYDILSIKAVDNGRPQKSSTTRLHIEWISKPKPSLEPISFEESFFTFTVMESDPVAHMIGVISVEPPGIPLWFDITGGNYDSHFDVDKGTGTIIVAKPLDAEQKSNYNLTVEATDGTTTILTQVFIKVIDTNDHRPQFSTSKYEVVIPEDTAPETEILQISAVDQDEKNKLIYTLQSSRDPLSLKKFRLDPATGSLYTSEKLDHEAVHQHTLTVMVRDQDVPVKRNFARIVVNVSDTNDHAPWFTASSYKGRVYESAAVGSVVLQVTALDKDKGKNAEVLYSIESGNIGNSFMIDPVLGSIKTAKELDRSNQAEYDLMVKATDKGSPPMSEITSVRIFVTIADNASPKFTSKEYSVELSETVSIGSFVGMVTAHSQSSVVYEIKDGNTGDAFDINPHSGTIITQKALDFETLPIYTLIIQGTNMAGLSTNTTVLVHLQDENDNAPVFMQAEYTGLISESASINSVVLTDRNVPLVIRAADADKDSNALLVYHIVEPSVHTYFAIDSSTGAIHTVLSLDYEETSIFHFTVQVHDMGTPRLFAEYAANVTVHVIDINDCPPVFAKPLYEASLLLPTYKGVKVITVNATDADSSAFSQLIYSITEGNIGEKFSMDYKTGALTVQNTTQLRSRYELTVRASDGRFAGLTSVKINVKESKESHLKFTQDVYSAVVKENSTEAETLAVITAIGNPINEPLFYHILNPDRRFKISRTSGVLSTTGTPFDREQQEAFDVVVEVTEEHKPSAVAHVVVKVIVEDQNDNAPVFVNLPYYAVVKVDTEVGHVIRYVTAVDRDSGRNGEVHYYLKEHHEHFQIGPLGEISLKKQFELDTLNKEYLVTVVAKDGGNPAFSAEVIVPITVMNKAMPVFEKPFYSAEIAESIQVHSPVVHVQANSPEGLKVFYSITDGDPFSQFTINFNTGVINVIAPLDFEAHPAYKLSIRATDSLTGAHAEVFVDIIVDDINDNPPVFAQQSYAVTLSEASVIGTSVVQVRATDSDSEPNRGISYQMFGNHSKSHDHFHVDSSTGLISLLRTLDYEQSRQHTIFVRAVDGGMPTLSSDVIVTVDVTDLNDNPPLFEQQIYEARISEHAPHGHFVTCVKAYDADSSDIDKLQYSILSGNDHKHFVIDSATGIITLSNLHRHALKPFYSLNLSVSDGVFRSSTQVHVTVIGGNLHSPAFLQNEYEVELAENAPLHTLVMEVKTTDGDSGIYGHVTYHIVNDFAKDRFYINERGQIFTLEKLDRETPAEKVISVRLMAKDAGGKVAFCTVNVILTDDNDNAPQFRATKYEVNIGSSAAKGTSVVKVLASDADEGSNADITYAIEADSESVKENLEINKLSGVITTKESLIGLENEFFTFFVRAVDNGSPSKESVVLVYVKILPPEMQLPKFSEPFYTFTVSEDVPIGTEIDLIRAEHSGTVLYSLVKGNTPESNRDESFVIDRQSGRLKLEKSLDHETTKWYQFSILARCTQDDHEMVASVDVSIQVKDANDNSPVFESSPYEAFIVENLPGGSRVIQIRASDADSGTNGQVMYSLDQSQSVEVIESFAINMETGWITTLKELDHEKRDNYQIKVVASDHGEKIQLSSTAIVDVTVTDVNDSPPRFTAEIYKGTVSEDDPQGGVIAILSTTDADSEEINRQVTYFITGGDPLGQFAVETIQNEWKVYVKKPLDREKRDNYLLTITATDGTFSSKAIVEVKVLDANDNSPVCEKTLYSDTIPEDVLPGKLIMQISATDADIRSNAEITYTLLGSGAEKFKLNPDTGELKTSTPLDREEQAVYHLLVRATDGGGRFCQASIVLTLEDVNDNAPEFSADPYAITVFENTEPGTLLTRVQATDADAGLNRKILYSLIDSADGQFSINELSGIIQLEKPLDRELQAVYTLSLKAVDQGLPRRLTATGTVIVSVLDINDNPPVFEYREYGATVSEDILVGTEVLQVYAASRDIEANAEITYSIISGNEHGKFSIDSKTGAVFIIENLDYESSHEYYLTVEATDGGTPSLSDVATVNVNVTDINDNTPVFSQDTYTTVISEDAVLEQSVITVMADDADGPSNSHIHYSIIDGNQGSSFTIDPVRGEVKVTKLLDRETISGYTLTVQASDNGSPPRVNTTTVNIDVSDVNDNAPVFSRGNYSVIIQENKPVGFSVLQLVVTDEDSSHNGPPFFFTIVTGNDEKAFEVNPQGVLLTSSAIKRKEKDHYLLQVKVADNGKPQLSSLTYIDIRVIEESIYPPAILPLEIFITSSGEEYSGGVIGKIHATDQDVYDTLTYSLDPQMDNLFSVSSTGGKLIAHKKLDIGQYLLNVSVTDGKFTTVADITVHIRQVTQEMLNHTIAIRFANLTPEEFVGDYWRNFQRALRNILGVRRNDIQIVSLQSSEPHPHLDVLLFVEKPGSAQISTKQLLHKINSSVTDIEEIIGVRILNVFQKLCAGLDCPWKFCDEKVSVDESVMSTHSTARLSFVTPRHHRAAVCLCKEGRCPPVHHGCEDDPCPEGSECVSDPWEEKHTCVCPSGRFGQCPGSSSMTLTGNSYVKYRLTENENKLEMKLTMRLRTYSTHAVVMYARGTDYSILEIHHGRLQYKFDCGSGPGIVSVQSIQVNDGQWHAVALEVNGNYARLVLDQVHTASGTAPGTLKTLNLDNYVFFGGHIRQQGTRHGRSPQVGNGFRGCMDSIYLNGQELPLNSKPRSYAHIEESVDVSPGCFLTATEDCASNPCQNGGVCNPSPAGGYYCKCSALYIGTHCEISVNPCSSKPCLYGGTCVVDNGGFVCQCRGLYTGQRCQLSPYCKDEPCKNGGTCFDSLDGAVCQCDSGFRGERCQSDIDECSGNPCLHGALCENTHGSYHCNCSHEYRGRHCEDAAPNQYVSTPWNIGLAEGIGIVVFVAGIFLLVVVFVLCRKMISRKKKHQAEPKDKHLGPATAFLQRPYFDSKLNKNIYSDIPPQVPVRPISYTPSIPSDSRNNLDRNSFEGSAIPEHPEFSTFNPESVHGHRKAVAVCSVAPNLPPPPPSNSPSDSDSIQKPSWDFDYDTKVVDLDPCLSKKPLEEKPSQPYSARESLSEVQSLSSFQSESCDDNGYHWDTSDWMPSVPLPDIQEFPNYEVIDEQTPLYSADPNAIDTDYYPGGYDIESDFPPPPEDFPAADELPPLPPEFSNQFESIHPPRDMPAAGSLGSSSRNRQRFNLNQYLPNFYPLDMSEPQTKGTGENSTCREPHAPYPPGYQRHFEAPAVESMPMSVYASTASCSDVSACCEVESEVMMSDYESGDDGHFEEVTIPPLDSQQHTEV
Sequence of UniProt Q9HB71 (Q9HB71 whole entry): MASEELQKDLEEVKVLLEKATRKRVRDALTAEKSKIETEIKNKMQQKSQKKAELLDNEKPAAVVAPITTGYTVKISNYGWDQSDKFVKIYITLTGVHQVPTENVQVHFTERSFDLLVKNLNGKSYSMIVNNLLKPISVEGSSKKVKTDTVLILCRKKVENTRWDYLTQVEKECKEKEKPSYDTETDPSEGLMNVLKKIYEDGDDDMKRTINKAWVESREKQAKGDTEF
Sequence of UniProt Q14964 (Q14964 whole entry): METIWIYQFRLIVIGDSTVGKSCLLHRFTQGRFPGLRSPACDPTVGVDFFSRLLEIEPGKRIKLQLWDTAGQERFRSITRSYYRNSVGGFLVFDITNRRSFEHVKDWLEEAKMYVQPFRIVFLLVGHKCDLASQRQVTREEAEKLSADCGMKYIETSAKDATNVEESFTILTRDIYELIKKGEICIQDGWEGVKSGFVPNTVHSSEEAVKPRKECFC

Compound in the experiment: C#CCNC(=O)CCSSCCC(=O)NCCc1ccc(C=O)c(C=O)c1
Kind of experiment: lysine labeling ratio R10:1 (500 µM / 50 µM probe), SILAC-ABPP in living cells; higher = lower intrinsic lysine reactivity toward the probe, active = 2 or less. The settings on record: HeLa; probe concentrations 500 vs 50 µM. In a few lines: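 The two probe levels, 50 µM and 500 µM, of an alkyne-tagged, disulfide-linked lysine probe were applied to living light and heavy SILAC HeLa cells in PBS at room temperature, and the labels were run in both forward and reverse orientation. Mixed lysates underwent biotin-azide click chemistry, trypsin digestion, neutravidin capture, DTT release and alkylation before LC-MS/MS on a TIMS-TOF Pro. R is the filtered median high-probe/low-probe MS1 peptide ratio for each lysine, summarised as the median over forward and reverse replicates. Nothing above 20 is reported; such values are set to 20.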
As to “PLXNA2 (lysine site: K542) (UniProt O75051)”, the “lysine labeling ratio R10:1” value was 1.9 (active).

Turning to “FAT1 (lysine site: K3783) (UniProt Q14517)”, the “lysine labeling ratio R10:1” value is 1.6 (active).

Regarding “ITGA1 (lysine site: K546) (UniProt P56199)”, the “lysine labeling ratio R10:1” value was 0.96 (active).

On to “ITGA3 (lysine site: K407) (UniProt P26006)”, for which the “lysine labeling ratio R10:1” value is 2.96.

With “FAT1 (lysine site: K2553) (UniProt Q14517)”, the “lysine labeling ratio R10:1” value was 2.67.

Consider “VASN (lysine site: K133) (UniProt Q6EMK4)”, for which the “lysine labeling ratio R10:1” value was 4.74.

As to “DST (lysine site: K3977) (UniProt Q03001)”, the “lysine labeling ratio R10:1” value was 1.83 (active).

In the case of “FLNA (lysine site: K1071) (UniProt P21333)”, the “lysine labeling ratio R10:1” value is 3.76.

As to UniProt Q8WXI7 (lysine site: K13676), the “lysine labeling ratio R10:1” value is 3.84.

Consider “ITGA2 (lysine site: K1038) (UniProt P17301)”, for which the “lysine labeling ratio R10:1” value was 2.81.

Consider UniProt P23352 (lysine site: K285), for which the “lysine labeling ratio R10:1” value is 3.04.

As to UniProt Q13275 (lysine site: K62), the “lysine labeling ratio R10:1” value was 3.35.

As for “RPL34 (lysine site: K19) (UniProt P49207)”, the “lysine labeling ratio R10:1” value is 2.71.

Consider UniProt Q14964 (lysine site: K63), for which the “lysine labeling ratio R10:1” value is 2.17.

“CACYBP (lysine site: K212) (UniProt Q9HB71)”: the “lysine labeling ratio R10:1” value is 1.91 (active).

As for “S100A6 (lysine site: K47) (UniProt P06703)”, the “lysine labeling ratio R10:1” value is 6.34.

Turning to “OSBPL5 (lysine site: K446) (UniProt Q9H0X9)”, the “lysine labeling ratio R10:1” value was 1.7 (active).

These data come from the supplement of paper PMC11001985.
